Assay outcomes (PubChem)
Hits are enriched below; roughly 1.4% of the tested compounds scored in any of these assays.
MBD2 inh: MBD2-methylated oligo binding inhibition. Q9UBB5. TR-FRET, MBD2 binding to methylated oligonucleotide. inhibition, % at 4.4 µM. hit rate 0.31% among 370,000. AID 686964; in the data active = inhibition above about 13%
UHRF1 binding: blocks human UHRF1 binding to methylated DNA | inhibition, % at 4.4 µM | UHRF1 binding to methylated oligo, TR-FRET | Q96T88 | hit rate 0.75% among 370,000;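 note: UHRF1 SRA domain binding a hemimethylated CpG hairpin DNA probe; 0% = median of test compound wells and 100% = reference inhibitor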
Target sequence (Q96T88 whole entry, looked up, the tested form may be a part): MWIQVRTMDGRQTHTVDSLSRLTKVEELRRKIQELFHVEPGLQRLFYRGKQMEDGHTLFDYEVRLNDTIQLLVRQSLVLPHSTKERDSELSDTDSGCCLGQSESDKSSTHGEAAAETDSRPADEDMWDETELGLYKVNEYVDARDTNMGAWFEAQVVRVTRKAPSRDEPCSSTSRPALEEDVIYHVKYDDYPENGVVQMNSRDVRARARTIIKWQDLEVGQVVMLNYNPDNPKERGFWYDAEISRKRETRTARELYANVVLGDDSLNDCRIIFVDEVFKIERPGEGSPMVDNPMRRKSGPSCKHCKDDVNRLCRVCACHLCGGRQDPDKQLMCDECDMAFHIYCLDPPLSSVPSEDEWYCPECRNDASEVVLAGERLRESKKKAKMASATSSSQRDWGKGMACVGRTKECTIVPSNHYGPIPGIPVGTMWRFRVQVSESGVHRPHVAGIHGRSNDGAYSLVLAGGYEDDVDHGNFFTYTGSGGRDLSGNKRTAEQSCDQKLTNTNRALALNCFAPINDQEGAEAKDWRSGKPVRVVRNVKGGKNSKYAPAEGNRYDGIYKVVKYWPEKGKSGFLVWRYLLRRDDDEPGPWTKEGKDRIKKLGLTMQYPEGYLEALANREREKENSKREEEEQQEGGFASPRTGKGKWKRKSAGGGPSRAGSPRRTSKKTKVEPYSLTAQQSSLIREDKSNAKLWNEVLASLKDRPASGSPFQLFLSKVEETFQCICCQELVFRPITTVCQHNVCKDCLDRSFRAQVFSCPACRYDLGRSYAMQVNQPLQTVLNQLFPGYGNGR
Casp6 inh: inhibitors of human caspase-6 | purified caspase-6, Z-VEID-R110 cleavage fluorescence | inhibition, % at 12.5 µM | AID 686996 | hit rate 0.53% among 350,000 | P55212;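 active = mean inhibition across replicates at least about 35%, with every replicate also reaching that limit, limit read from the data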;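 note: 0% = median of neutral control wells and 100% = no fluorescence left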
LEDGF integ inh: blocks HIV-1 LEDGF/p75-dependent DNA integration; TR-FRET IN-LEDGF/p75 DNA integration, Eu/Cy5; inhibition, % at 3.7 µM; hit rate 0.64% among 370,000; AID 743269;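 active = inhibition above the screen-wide mean plus 3 SD, cut at about 13% in these data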;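 note: signal is the Cy5 over europium emission ratio at 671 and 618 nm; 0% = plate median of compound wells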
UHRF1 DNA bind: inhibits human UHRF1 binding to methylated oligonucleotide, MBD2 counter-screen; shares compounds with MBD2 inh; TR-FRET; hit rate 25% among 1,000; AID 720530; inhibition, % at 4.4 µM;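 note: UHRF1 SRA domain binding a labeled hemimethylated CpG hairpin DNA; 0% = vehicle only and 100% = reference inhibitor with vehicle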
MBD2 confirm: confirmation of human MBD2-DBD methylated oligonucleotide binding inhibitors; TR-FRET MBD2-DBD binding to methylated oligonucleotide; inhibition, % at 4.4 µM; shares compounds with MBD2 inh; hit rate 26% among 1,000; in the data active = inhibition above about 14%
An asterisk follows results filed as active; . = no result shown. Cut-off read from the data, not from the text of the source, unless noted: active = inhibition above about 21%; inactive = the rest.

SMILES	MBD2 inh	UHRF1 binding	Casp6 inh	LEDGF integ inh	UHRF1 DNA bind	MBD2 confirm
CC(C)OC(=O)c1c(NC(=O)C2CC=CCC2C(=O)O)sc2c1CCCCC2 (configuration not stated)	-2	-3	29	3	.	.
CCCSC1=N/C(=C\C=C\c2ccco2)C(=O)S1	57*	95*	.	69*	27*	10
C[C@H](NS(=O)(=O)c1ccccc1F)C(=O)OCC(=O)N1CCc2ccccc21	17*	-1	.	-3	7	2
Cc1ccc2sc(N(CCCN(C)C)C(=O)c3ccc(S(=O)(=O)N(C)Cc4ccccc4)cc3)nc2c1C	56*	0	-7	-2	3	1
C[C@H](NC(=O)c1cc2c(cn1)[nH]c1ccccc12)C(=O)O	42*	1	4	-3	3	3
N#Cc1c(-c2ccco2)nc(SCC(=O)Nc2cccc(Cl)c2)[nH]c1=O	5	4	.	2	.	.
Cc1ccc(S(=O)(=O)Nc2ccc3c(c2)C(=O)N([C@H](C)CO)C[C@@H](C)[C@H](CN(C)Cc2ccncc2)OCCCC[C@H](C)O3)cc1	.	.	-3	.	.	.
CCCNC(=O)c1ccc2c(=O)n3c(-c4ccc(C)cc4)csc3nc2c1	15*	16	8	2	0	7
Cc1ccc(S(=O)(=O)Nc2ccccc2N=Cc2c(F)c(F)c(F)c(F)c2F)cc1	14*	-1	0	2	5	2
O=C(Cc1cccc2ccccc12)NN1C(=O)CSC1=S	0	-2	-2	1	.	.
Cc1cc(C(=O)N2CCN(c3ncccn3)CC2)cs1	17*	4	.	1	-1	5
O=C(NC1CCCCC1)[C@H]1[C@H](CO)[C@H]2Cn3c(cccc3=O)[C@H]2N1CC1CCCC1	.	.	-1	.	.	.
COc1ccc(CCNCC(O)COc2cccc(C(C)=O)c2)cc1OC (configuration not stated)	17*	25*	-9	2	7	4
CCOCC(=O)Nc1c(C(=O)OCC)oc2ccccc12	0	-3	.	-3	.	.
C=CC[C@@H](CC(=O)NCCO)C(=O)N[C@H](C)COC(=O)[C@@H](CC=C)Cc1ccc(F)cc1	53*	0	-5	0	1	2
C[C@H]1CCCCO[C@H](CN(C)C(=O)Cc2ccccc2)[C@@H](C)CN([C@@H](C)CO)C(=O)c2cc(NS(=O)(=O)c3cccs3)ccc2O1	.	.	-3	.	.	.
CC(=O)c1ccc(OC2(C)CCN(Cc3cc4ccccc4[nH]3)C2)cc1 (configuration not stated)	13*	9	-2	-2	5	2
Cc1ccccc1-c1nc2ccccc2c(=O)n1/N=C/c1ccc([N+](=O)[O-])cc1	15*	1	-3	7	-1	1
Oc1c(Cl)c(Cl)c2ncccc2c1Cl	-12	-3	4	-6	.	.
Cc1ccc(S(=O)(=O)N(Cc2ccccc2)Cc2ccco2)cc1	6	3	.	-3	.	.
CCOc1ccc(CCNC(=O)C2CC=CCC2C(=O)OC(C)C)cc1OCC (configuration not stated)	3	1	.	5	.	.
O=C(CSc1nnnn1-c1cccc2ccccc12)Nc1ccc(C(=O)O)cc1	3	0	0	4	.	.
COc1ccc(CC(=O)Nc2ccc(OC)c(NC(=O)c3ccco3)c2)cc1	15*	20	.	2	3	6
COc1ccc(N2CCN(C(=O)c3ccc(CS(=O)c4cccc(C)c4)o3)CC2)cc1 (configuration not stated)	14*	23*	1	-1	5	4
O=C(NC(=S)Nc1nc(-c2ccc(Br)cc2)cs1)c1cccnc1	16*	-3	.	2	6	1
O=C(O)CCN1C(=O)/C(=C\c2cccc(OCc3ccccc3)c2)SC1=S	2	-2	1	2	.	.
C[C@@H]1O[C@@H](O[C@H]2[C@H](O)[C@@H](O)[C@H](Oc3c(-c4ccc(O)c(O)c4)oc4cc(O)cc(O)c4c3=O)O[C@@H]2CO)[C@H](O)[C@H](O)[C@H]1O	2	8	.	7	.	.
CC(C)NC(=O)C(=O)NCC(c1ccc2c(c1)OCO2)N1CCOCC1 (configuration not stated)	14*	28*	-6	5	3	1
COc1cc2c(cc1OC)-c1c(OC)c(OC)cc3ccnc(c13)C2=O	33*	37*	7	-2	53*	46*
O=C(O)C1=C(C2CCCCC2)C(=O)c2ccccc21	2	-2	0	2	.	.
